Source: PubChem
JMJD2A Tudor: inhibitors of human JMJD2A Tudor domain. AlphaScreen JMJD2A-Tudor / H3K4me3 peptide binding. Potency, µM (series often up to 114 µM), for the others: top-dose activity change, negative = inhibition, usual class: inhibitors. 390,000 compounds, 4.4% hits; note: % is set by controls: 0 for no effect and ±100 for the full control effect; nearly all actives have a fitted effect of over 50% in size
Sfp inh: Sfp phosphopantetheinyl transferase inhibition; Q9F4F7; Biochemical Sfp PPTase activity, qHTS; Potency, µM, for inactives: largest response in the series, negative = inhibition, most hits filed as inhibitors; 310,000 compounds, 3.5% hits; AID 1490;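 note: the enzyme is Sfp with the accession as filed and its product quenches rhodamine fluorescence; 0% = enzyme reaction without inhibitor and -100% = no enzyme wells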
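With Hepes-Na pH 7.6 buffer containing 10 mM MgCl2, Sfp (15 nM) modified BHQ-2-YbbR (12.5 uM) using rhodamine-CoA (5 uM). Two reads 30 minutes apart at 525/598 nm yielded each well's rate.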
BAZ2B inh: blocks human BAZ2B; AID 504333; Q9UIF8; Potency, µM (highest dose often 114 µM), without a hit: at the top dose activity change, negative = inhibition, actives largely listed as inhibitors; 360,000 compounds, 4.4% hits; AlphaScreen BAZ2B-H3K14Ac peptide displacement; note: % is set by controls: 0 for no effect and ±100 for the full control effect; nearly all actives have a fitted effect of over 60% in size
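BAZ2B (50 nM) with biotin-H3(5-23)K14Ac peptide (50 nM) in PBS pH 7.4, 0.01% Tween-20, preformed 30 min, then compound 30 min at room temperature; top concentration 110uM. AlphaScreen streptavidin donor/nickel chelate acceptor beads (10 ug/mL final), 20 min dark, signal read.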
HP1b chromo inh: HP1-beta chromodomain-methylated histone interaction inhibition | P83916 | AlphaScreen HP1-beta / biotin-H3K9me3 peptide binding | Potency, µM (highest dose often 114 µM), inactives show at the top dose activity change, negative = inhibition, hits mostly inhibitors | 390,000 compounds, 0.56% hits | AID 540317; note: nearly all actives have a fitted effect of over 70% in size
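AlphaScreen: HP1-beta (50 nM) preformed 30 min with biotin-H3(1-18)K9me3 peptide (50 nM) in PBS pH 7.4, 0.01% Tween-20. Compound added for 30 min at RT, then streptavidin donor/nickel chelate acceptor beads (10 ug/mL) for 30 min.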
L3MBTL1 block: blocks human L3MBTL1; Potency, µM (series often up to 57.1 µM), without a hit: at the top dose activity, negative = inhibition, most hits filed as inhibitors; 230,000 compounds, 0.66% hits; AlphaScreen L3MBTL1–H3K9me1 peptide binding; note: % is set by controls: 0 for no effect and ±100 for the full control effect; nearly all actives have a fitted effect of over 60% in size
Target sequence (Q9Y468 whole entry, looked up): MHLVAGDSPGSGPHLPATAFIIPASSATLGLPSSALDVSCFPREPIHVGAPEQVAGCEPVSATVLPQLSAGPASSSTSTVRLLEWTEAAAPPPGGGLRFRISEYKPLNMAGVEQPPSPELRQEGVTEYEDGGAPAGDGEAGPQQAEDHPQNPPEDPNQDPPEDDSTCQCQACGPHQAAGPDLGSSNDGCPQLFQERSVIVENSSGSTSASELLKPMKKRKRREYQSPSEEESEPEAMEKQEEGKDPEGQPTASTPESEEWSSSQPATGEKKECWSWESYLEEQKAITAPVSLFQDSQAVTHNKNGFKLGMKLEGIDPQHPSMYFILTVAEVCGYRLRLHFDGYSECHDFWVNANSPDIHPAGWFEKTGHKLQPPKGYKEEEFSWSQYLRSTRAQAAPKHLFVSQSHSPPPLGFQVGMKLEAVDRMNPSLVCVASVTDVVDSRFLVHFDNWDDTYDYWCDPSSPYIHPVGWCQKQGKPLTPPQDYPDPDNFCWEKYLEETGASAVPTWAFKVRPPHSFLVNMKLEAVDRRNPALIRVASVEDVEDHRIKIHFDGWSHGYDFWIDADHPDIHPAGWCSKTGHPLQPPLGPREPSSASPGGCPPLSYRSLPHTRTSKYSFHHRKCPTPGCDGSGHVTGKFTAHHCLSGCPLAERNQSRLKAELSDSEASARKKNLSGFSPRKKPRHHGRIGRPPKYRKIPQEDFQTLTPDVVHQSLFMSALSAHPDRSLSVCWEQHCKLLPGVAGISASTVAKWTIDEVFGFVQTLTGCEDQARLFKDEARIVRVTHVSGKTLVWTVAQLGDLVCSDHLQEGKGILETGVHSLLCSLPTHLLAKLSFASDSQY
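Displacement of a biotinylated histone H3(1-15) peptide monomethylated at Lys9 (75 nM) from L3MBTL1 (50 nM) was measured by AlphaScreen after a 30 min room-temperature compound incubation; cefsulodin titration served as intraplate control.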
G9a block: G9a (human) methyltransferase inhibition. Q96KQ7. G9a H3K9 monomethylation, AlphaScreen, 2 h. Potency, µM (series often up to 102 µM), for the others: at the top dose activity, negative = inhibition, most hits filed as inhibitors. 350,000 compounds, 8.8% hits. AID 504332; note: % is set by controls: 0 for no effect and ±100 for the full control effect; nearly all actives have a fitted effect of over 75% in size
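Enzyme 20 nM + cpd, 15 min RT; add b-H3K9 pep 500 nM / SAM 20 uM; 2 h RT; anti-H3K9me1 Ab 0.5 ug/mL + SA donor / anti-rabbit acceptor beads 20 ug/mL each, 10 min; AlphaScreen read.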
Starred values were filed as active, the others as inactive; ? = inconclusive; nt = not tested or not shown; [ ] = remark or other dose. The list is not random: actives were taken first. Their share in the collection is about 12%. Calls come from the whole dose curve; as a rule, active = well fitted curve in the direction sought with a large enough effect; inconclusive = small, poorly fitted or top-dose-only effect, or another doubt; inactive = no such curve, though single readings can be large; an effect the other way counts as inactive or inconclusive. Potency is the fitted concentration of half-maximal effect.

SMILES	JMJD2A Tudor	Sfp inh	BAZ2B inh	HP1b chromo inh	L3MBTL1 block	G9a block
Cc1ccnc(NCc2c(O)ccc3ccccc23)c1	-31%	-5%	?	14%	-6%	nt
COc1ccc(NC(=O)c2cnc3sc(N4CCOCC4)nn3c2=O)c(OC)c1	-8%	nt	-6%	19%	nt	-19%[59 µM]
COc1ccc(N2CCN(CCCNC(=O)c3nnc(Cc4ccc(F)cc4)o3)CC2)cc1	-8%	nt	35µM*	7%	nt	-51%[59 µM]
S=c1[nH]cc(Cc2ccccc2)s1	4µM*	?	-32%	?	2%	1.8µM*
O=C(O)CN(CC(=O)O)CC(=O)O	32µM*	nt	nt	46%	nt	nt
Oc1cc2c(c(Cl)c1O)CCNCC2c1ccccc1 (stereo unspecified)	45µM*	50µM*	nt	-10%	nt	11µM*
COc1ccc(-n2cc(CNCc3cccnc3)c(-c3cccc(F)c3)n2)cc1	-23%	14%	-37%	5%	-9%	-1%[12.7 µM]
Oc1c(C(Nc2ccccn2)c2ccccn2)ccc2cccnc12 (stereo unspecified)	-22%[11.4 µM]	11%	-113%	29%	28µM*	32µM*
CCOc1ccc(Nc2c3ccccc3nc3ccccc23)cc1	-28%[11.4 µM]	-12%	35µM*	?	?	32µM*
CC(C)(C)C(=O)C(Oc1ccc(Cl)cc1)n1ccnc1 (stereo unspecified)	nt	12%	nt	nt	nt	3%[59 µM]
Cc1ccnc(NCc2ccc(Cl)cc2)c1	-1%	7%	5%	27%	0%	-10%
O=[N+]([O-])c1ccc(CSc2ncnc3c2ncn3C2OC(CO)C(O)C2O)cc1 (stereo unspecified)	nt	6%	nt	nt	nt	nt
Nc1nnc(SCC(=O)Nc2cccc(F)c2)s1	7%	nt	-8%	58%	nt	5%[59 µM]
O=C(O)CN1C(=O)/C(=C\c2cn(-c3ccccc3)nc2-c2ccccc2)SC1=S	50µM*	?	?	-21%[57 µM]	nt	11µM*
COC(=O)C1=C(C)OC(N)=C(C#N)C1c1ccco1 (stereo unspecified)	-2%	5%	2%	41%	-3%	-16%[59 µM]
CN(Cc1cc(=O)n2ccsc2n1)c1ccccc1	-7%	?	1%	40%	27%	0%[59 µM]
C/C(O)=c1/ccc2cccc3nc(C)nc1c23	5%	-6%	10%	58%	9%	nt
CCC(=O)Nc1ccc2c(c1)ncn2-c1ccccc1OC	-23%	-23%	14%	24%	2%	45µM*
CC(=O)[O][Al][O]C(C)=O	nt	21%	nt	nt	nt	31%[59 µM]
Cc1cccc(C(=O)NCC(=O)NC(C)c2ccc(-n3ccnc3)cc2)c1 (stereo unspecified)	-14%	nt	-19%	21%	-3%	2%
COc1cccc(OC)c1C(=O)N1CCN(Cc2ccncc2)CC1	8.9µM*	10µM*	20µM*	?	2%	?
COc1cc(C(C[N+](=O)[O-])c2c(N)n(C)c(=O)n(C)c2=O)ccc1O (stereo unspecified)	-9%	-2%	-27%	-4%	6%	50µM*
CCOC(=O)COc1ccc2c3c(c(=O)oc2c1C)CCC3	0%	3%	-1%	41%	nt	-2%[12.7 µM]
COc1cc(NS(=O)(=O)c2ccc(-c3cc(C)no3)cc2)cc(OC)c1	-6%	nt	-13%	72%	nt	-1%[59 µM]
COc1ccccc1CN1C(=O)CNC1=S	-12%	7%	-4%	15%[57 µM]	nt	-1%
COc1ccccc1NC1=C(Cl)C(=O)N(C2CCCCC2)C1=O	?	-15%	?	-14%	-21%	45µM*
COc1ccc(-n2c(=O)c3c(c4cc(OC)ccc4n3C)n(Cc3cc(C)ccc3C)c2=O)cc1	5%	nt	-2%	61%	nt	4%[59 µM]
